Results taken from ChEMBL document CHEMBL4513216, “Probing the Open Global Health Chemical Diversity Library for Multistage-Active Starting Points for Next-Generation Antimalarials” (ACS Infect Dis, 2020).
The campaign covered roughly 65,000 compounds. About 2,100 (3.2%) showed an effect of 50% or more. The median lay at about -52%. What follows is part of a selection rich in strong results, with near analogues and random picks from the rest.

The compounds below were run on Plasmodium falciparum (assay: Screen against P. falciparum Asexual Blood Stage (ABS), at 5uM). Details: tested at 5 uM.
Format: functional, Dd2

SMILES	INHIBITION
CC(Cn1ccnc1)NCc1cc(Br)c2c(c1)OCO2 (stereo not given)	6.16%
O=C(c1ccnnc1)N1CCN2C[C@H](Oc3cccnc3)C[C@H]2C1	5.43%
O=C1N(Cc2ccccn2)C[C@H]2CN(C3CCC3)CCN12	-13.7%
Cc1ccc(CN(c2cc(C)nc3nc(C(F)(F)F)nn23)C2CC2)cc1	94%
Cc1nc(C)c(CC(=O)N2CCN(CC(C)C)CC2)c(=O)[nH]1	-137%
O=C1CO[C@@H]2CN(Cc3cccs3)C[C@H]2N1Cc1cccnc1	-28.4%
CC(C)NC(=O)N1CCOC2(CCCNC2)C1 (stereo not given)	-67.8%
O=C(C1CC(=O)N(c2ccccc2Br)C1)N1CCC2(CC1)OCCO2 (stereo not given)	-113%
Cc1ccccc1N1CCCN(CC2(O)CCCNC2)CC1 (stereo not given)	87.7%
Cc1nc(C(=O)N[C@H]2COC[C@@H]2N2CCCCC2)cs1	-260%
CC(C)CCN1C[C@@H]2C[C@H](C(=O)Nc3cccnc3)[C@H](C1)O2	-112%
CC(c1cccc(O)c1)N(C)S(=O)(=O)c1cccnc1 (stereo not given)	71.4%
Cc1noc(C)c1CN1C[C@@H](OCC(=O)N(C)C)[C@H]2OCCC[C@H]21	-76.4%
C/C(=C\c1ccco1)CN(C)C(C)Cc1cc(C)ccn1 (stereo not given)	-0.191%
CC(C)(O)c1cn(C[C@H]2C[C@@H]3CCN2C[C@@H]3C(=O)N2CCOCC2)nn1	-62.4%
CNC(=O)[C@H]1C[C@@H]2CN(C(=O)c3cncc(C)c3)C[C@@H]2N1C	-93.3%
Cc1cc(CN2C[C@@H]3COC[C@H](C(=O)N4CCCCO4)[C@@H]3C2)no1	-158%
CN(Cc1ccon1)c1nc(-c2ccccn2)nc2c1CCNCC2	76.3%
CCN1C[C@@H]2CN(c3cc(OC)ncn3)CCC[C@]2(C(=O)O)C1	-22%
CNc1cc(C)nc(NCc2cc(C)cc3c(C)c(C)[nH]c23)n1	92%
Cc1nc(COC[C@@H]2CC[C@H]3NCC[C@H]3O2)cs1	-46.5%
Clc1cc(N2CCN3CCCCC3C2)nc2[nH]ccc12 (stereo not given)	42.6%
CC(NCCc1nccn1Cc1ccccc1)c1cccs1 (stereo not given)	86.8%
O=C(N[C@H]1COC[C@@H]1N1CCCC1)c1csc(Cc2ccccc2)n1	-21.2%
CCOc1ccc(CNCCCn2ccnc2)cc1Br	80.1%
Cc1ccccc1CC(=O)N1C[C@@H](O)[C@H](N2CCN(C)CC2)C1	-87.9%
CN(Cc1cncnc1)[C@H]1CN(CC2CC2)[C@@H]2CCCO[C@@H]21	4.52%

SMILES	INHIBITION
Cc1cc(CN2CCc3nc(N4CCOCC4)nc(O)c3CC2)c(C)s1	77.6%
O=C(c1cccnc1)N1C[C@H]2CC[C@@H](C1)N(Cc1ncc[nH]1)C2	-47.1%
NC(=O)CN1CCCN(C(=O)Cc2ccc3ccccc3c2)CC1	-22.8%
Cc1ccc(CN2CC[C@H]3NC(=O)CC[C@@H]32)o1	-34.6%
CC(C)Nc1nc2c(c(NC3CC3)n1)CN(C(=O)Cc1ccsc1)CC2	75.6%
c1cnn(C[C@@H]2C[C@@H]3CN(CC4CC4)CC[C@@H]3N2c2nccs2)c1	89.9%
CC1CN(CC2CCCC2)CCN1c1ccc2nncn2n1 (stereo not given)	70.4%
c1cnc(N2CCC3(CC2)CN(CC2CC2)c2ccccc23)nc1	86.3%
CC(C)N1CCO[C@H]2CN(C(=O)Cc3ccsc3)C[C@H]21	-23.1%
CNCCc1nc2cc(F)ccc2[nH]1	-61.7%
Cc1ccccc1SC1CCN(C(=O)C2[C@H]3CNC[C@@H]23)CC1 (stereo not given in full)	73.3%
COc1ccc(C)cc1CN1CCC(c2cc3ncccc3cn2)CC1	78.2%
Cc1ccnc(OC[C@@]23CCO[C@@H]2CCN(C2CCC2)C3)n1	-9.15%
CC(C)(C)n1cc(C2=CCN(CCc3ccccn3)CC2)cn1	45.2%
O=C1Nc2ccccc2C12CCCN(Cc1ccncc1)C2 (stereo not given)	-78.5%
CN(C)CCN(C)C[C@H]1CN2CC[C@H]1C[C@@H]2CNC(=O)Nc1ccsc1	-49.3%
CN1CCCC(c2cccc(Cc3ccccc3Cl)n2)C1 (stereo not given)	70.3%
Fc1ccc(OCCNC2CCN(Cc3ccncc3)CC2)c(F)c1	74.2%
CCN1CCC2(CC1)CC(NCc1ccncc1)c1ccccc1O2 (stereo not given)	77.7%
COc1ccc(-c2ccoc2)cc1CNC1CCCC1	70.2%
O=S(=O)(NCCN1CC=CC1)c1ccc(Cl)cc1	76.2%
COCC1CC2(CCN(c3ccccn3)CC2)CN1C(C)C (stereo not given)	-41%
CN1CCN([C@@H]2CN(C(=O)Cc3ccsc3)[C@@H]3CCCO[C@H]23)CC1	-66.9%
CC(C1CCN(Cc2c(Cl)ccc(O)c2Cl)CC1)N1CCN(C)CC1 (stereo not given)	87.2%
CC[C@H]1CN2CC[C@H]1C[C@@H]2CNCc1cccc(C#N)c1	34.8%
C[C@H](N)Cn1nc(-c2cccs2)oc1=O	-106%
O=C(C1CCC1)N1C[C@H]2CNC[C@H]2C1	-30.2%

SMILES	INHIBITION
COCCN1C[C@@H]2CC[C@H]1CN(Cc1ccc3ccccc3n1)C2	21.2%
CNc1cc(C)nc(N2C[C@H](C3CC3)[C@@H](N)C2)n1	88.3%
Fc1cccc(CN2CCOCC3(CCN(C4CCOCC4)C3)C2)c1 (stereo not given)	78.2%
O=C(NCC1CC[C@@]2(CNCCOC2)O1)c1cccnc1 (stereo not given in full)	-65.9%
CO[C@@H]1CCN(S(=O)(=O)N(C)C)[C@@H]2CN(Cc3cccnc3)C[C@@H]21	-88.2%
CN1CCC(N(C)c2ccccc2CNCc2ccco2)CC1	85.9%
Cc1ccc2[nH]c(CN(C)Cc3n[nH]c4c3CCC4)nc2c1	82.3%
OCCN1CCN(Cc2cc3c(cc2Br)OCCO3)CC1	1.48%
CN1CCN(c2ncccn2)CC12CCC(=O)N(CC1CC1)CC2 (stereo not given)	-74.4%
Cn1cc(CN2CCC3(CCCN3Cc3cccnc3)CC2)cn1	-18.8%
CC(C)c1nccc([C@@H]2C[C@@H]3CCN(Cc4ccco4)C[C@H]3O2)n1	-12.5%
Cc1c(NC(=O)NC2CN3CCC2CC3)cccc1C(=O)N1CCCC1 (stereo not given)	-83.7%
CCN(CC)S(=O)(=O)N1C[C@@H](c2ccccc2)[C@H]2[C@H]1CCCCCN2C	71.7%
O=C(c1ccnnc1)N1C[C@@H]2OCCN(CCN3CCCC3)[C@@H]2C1	-53.7%
CCOC[C@@H]1CC[C@H]2[C@H](CCN2Cc2c(C)noc2C)O1	-96.4%
Cc1ncc2c(c1CNC(=O)C1(C)CCCO1)CCNC2 (stereo not given)	-148%
CN(C)C(=O)CN1CCO[C@H]2CN(c3ccccn3)C[C@H]21	-57.3%
CC(=O)N1C[C@H]2CNC[C@@]2(C(=O)NCCNc2ccncc2C)C1	-37%
Cc1ccccc1CC(C)NC(=O)Nc1cnn(CC(N)=O)c1 (stereo not given)	-23.3%
Cc1cccnc1N1CC2(CCN(Cc3cnn(C)c3)C2)C1	23.4%
COc1cccc(CNc2cc(C)nc(-c3ccncc3)n2)c1OC	89.3%
Cc1nnc([C@H]2CC[C@@H]3[C@@H](CCN3Cc3c(C)noc3C)O2)o1	-1.83%
Cc1ccccc1-n1cc(C2=CCN(CCN3CCOCC3)CC2)cn1	-4.21%
CCN1CCC2(CC1)NC(=O)c1cc(Br)ccc1-n1nnnc12	-47.7%
Cc1ncc2c(c1CNC(=O)C1(C)CCCCO1)CCNC2 (stereo not given)	-63.8%
O=C(Cc1ccccc1)N1CCN(Cc2noc(C3CC3)n2)CC1	-62.4%
CC(C)N1[C@H](Cn2cncn2)C[C@@H]2CNCC[C@@H]21	-34.9%

SMILES	INHIBITION
C[C@H]1C[C@@H]2CCN(CC3CCOCC3)C[C@H]2O1	-49.5%
CN(C(=O)Cc1ccn(C)c1)C1CCCN(C2Cc3ccccc3C2)C1 (stereo not given)	-32.4%
COc1ccc(CC(=O)N2CCN(Cc3ccco3)C[C@H]2C)cc1OC	-28.9%
Cc1nc(C2(NCC(=O)NC(=O)NCc3cccs3)CCCCC2)no1	-111%
Cc1cc(C(F)(F)F)nc(N2CCN3CCCC3C2)n1 (stereo not given)	-144%
OC[C@@H]1[C@@H](c2ccccc2)CN2CCN(c3ccccn3)C[C@H]12	-63.3%
CC(NCC1CCN(CCO)CC1)c1ccc(Cl)cc1 (stereo not given)	93.9%
O=C(c1csc(-c2ncccn2)n1)N1CCN2CCCCC2C1 (stereo not given)	-32.7%
O=C(c1ccc[nH]1)N1CCCC2(CCCN2Cc2cccnc2)C1 (stereo not given)	-53.7%
CCCN(Cc1cccnc1)C1CC(C)(C)NC(C)(C)C1	77.6%
c1cnc(N2CCN3C[C@H](Oc4cncnc4)C[C@H]3C2)nc1	-102%
CC(C)CNC(=O)[C@H]1C[C@H]2CN(Cc3cccnc3)C[C@@H]1O2	-30.9%
COc1cccc(CCNCc2c(C)nn(C)c2N(C)C)c1	49%
O=C(NCCCNc1ccc(C(F)(F)F)cn1)c1ccc(F)cc1F	72.5%
c1ccc(CN2CC[C@H]3CO[C@H](CNc4ncccn4)[C@H]3C2)cc1	-6.23%
Cc1ccc(NC(=O)CNC(C)Cc2ccsc2)cc1F (stereo not given)	22.9%
O=S(=O)(NC[C@H]1C[C@@H]2CCN1C[C@@H]2CN1CCCC1)c1ccc(Cl)cc1	89.4%
Cc1oc(-c2ccco2)nc1CC(=O)N1CCN(C2CCC2)CC1	-14.4%
CC(O)CN1CCC(CNCc2cccc(C(F)(F)F)c2)CC1 (stereo not given)	83.1%
Cc1cccc(CO[C@@H]2CC[C@H]3[C@H]2OCCN3Cc2nccs2)n1	-43.3%
CN(C)[C@H]1CCCCN(C(=O)c2cccc(-c3cccc(F)c3)c2)C1	73.3%
COc1cc(N2CC[C@@H]3OCCN(C)[C@H]3CC2)ncn1	-67.4%
Cc1ccnc(NCCNC(=O)C2CC3(CCNCC3)CN2C)c1 (stereo not given)	-81.4%
Cc1nc(NCc2ccco2)nc2c1COCC21CCNC1 (stereo not given)	21.7%
